According to PubChem BioAssay:
Activity calls are given as the source filed them. Unless noted, the rule behind the calls is not given here.

Legend:
[1] = A549 cell viability effects, profiling panel, calcein-AM fluorescence, 48 h, basal (AID 1162); conditions: higher = more signal; note: test concentration not given here
[2] = adipocyte viability effects, profiling panel, cell-based, 3T3-L1 adipocytes, calcein-AM fluorescence, 48 h, basal (AID 1163); conditions: 3T3-L1 adipocytes viability, higher = more signal; note: test concentration not given here
[3] = HepG2 cell viability effects, profiling panel, calcein-AM fluorescence, 48 h, basal (AID 1164); conditions: higher = more signal; note: test concentration not given here
[4] = MM1S cell viability effects, profiling panel, calcein-AM fluorescence, 48 h, basal (AID 1165); conditions: higher = more signal;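 note: viability of MM1S multiple myeloma cells under basal unstimulated conditions; test concentration not given here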
[5] = basal RPMI8226 viability, no added stimulus, profiling panel, cell-based, calcein-AM fluorescence, 48 h, PK04 Diversity Set (AID 1166); conditions: higher = more signal; RPMI8226 myeloma viability, calcein-AM fluorescence, 48 h unless noted;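 note: cells grown under basal conditions without added stimulus; test concentration not given here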
[6] = basal HepG2 mitochondrial membrane potential changes, profiling panel, cell-based, JC-1 fluorescence, 24 h, 100 nL compound (AID 1167); conditions: higher = more signal; note: test concentration not given here
[7] = basal 3T3-L1 adipocyte mitochondrial potential changes, profiling panel, cell-based, JC-1 fluorescence, 3T3-L1 adipocytes, 24 h, 100 nL compound (AID 1168); conditions: JC-1 mitochondrial fluorescence; higher = more signal, called active from +8 up or from −8 down unless noted; note: test concentration not given here
[8] = basal RPMI8226 mitochondrial membrane potential changes, profiling panel, cell-based, JC-1 fluorescence, 24 h, 100 nL compound (AID 1169); conditions: higher = more signal; RPMI8226 myeloma, JC-1 mitochondrial potential fluorescence, 24 h unless noted; note: test concentration not given here
[9] = basal MM1S mitochondrial membrane potential changes, profiling panel, cell-based, JC-1 fluorescence, 24 h, 100 nL compound (AID 1170); conditions: higher = more signal; note: test concentration not given here
[10] = A549 lung cancer cell viability effects, profiling panel, resazurin fluorescence, 24 h, PK04 Diversity Set (AID 1171); conditions: higher = more signal, called active from +8 up or from −8 down unless noted; note: test concentration not given here
[11] = HepG2 liver cancer cell viability effects, profiling panel, resazurin fluorescence, 24 h, PK04 Diversity Set (AID 1172); conditions: higher = more signal; note: test concentration not given here
[12] = basal S. cerevisiae growth modulation, no modifier, primary screen, OD600, strain BY4716, 24 h, basal condition (AID 1173); conditions: OD600, 24 h; higher = more signal, called active from +8 up or from −8 down unless noted
[13] = MM1S myeloma cell viability, profiling panel, resazurin fluorescence, basal, 24 h, PK04 Diversity Set (AID 1174); conditions: higher = more signal, called active from +8 up or from −8 down unless noted;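 note: MM1S multiple myeloma cell line; test concentration not given here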
[14] = target: Dihydroorotate dehydrogenase (quinone), mitochondrial (Plasmodium falciparum (isolate 3D7)) (UniProt Q08210); experiment: PfDHODH enzyme inhibitors, primary screen, biochemical, C-terminal His tag, absorbance 600 nm (AID 1175); conditions: DCIP absorbance 600 nm; higher = more signal, called active from +8 up or from −8 down unless noted;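 note: recombinant parasite enzyme with a five histidine tag at its C terminus; test concentration not given here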
[15] = P. aeruginosa biofilm formation inhibitors, primary screen, strain PAO1, LB-PBS medium, absorbance 600 nm (AID 1176); note: test concentration not given here; conditions: P. aeruginosa PAO1 growth/biofilm, A600, 12 h; higher = more signal
[16] = S. cerevisiae RM11-1a growth modifiers, primary screen, strain RM11-1a, OD600, basal, 24 h (AID 1177); conditions: OD600, 24 h; higher = more signal, called active from +8 up or from −8 down unless noted;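 note: cultures grown under basal conditions with no added stressor; test concentration not given here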
[17] = E. coli acrAB mutant growth effects, primary screen, E. coli filamentation inducers, strain DRC39, OD650, 24 h (AID 1178); conditions: higher = more signal, called active from +8 up or from −8 down unless noted;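 note: growth measured as culture turbidity by optical density at 650 nm; test concentration not given here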
[18] = E. coli acrAB mutant growth effects, primary screen, E. coli filamentation inducers, strain DRC39, OD650, 48 h (AID 1179);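 note: screen aims at cell division blockers that make cells filament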; conditions: E. coli DRC39 delta-acrAB growth, higher = more signal, called active from +8 up or from −8 down unless noted
[19] = RPMI8226 myeloma cell viability, profiling panel, resazurin fluorescence, basal, 24 h, PK04 Diversity Set (AID 1180); conditions: higher = more signal; RPMI8226 viability, resazurin fluorescence, 24 h unless noted;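 note: RPMI8826 multiple myeloma cell line at 5000 cells per well; test concentration not given here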
[20] = target: E3 ubiquitin-protein ligase XIAP (Homo sapiens) (UniProt P98170); experiment: XIAP binders, primary screen, biophysical, small-molecule microarray, fluorescence 635 nm (AID 1181); conditions: small-molecule microarray binding, higher = more signal;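 note: score merges 667 nm emission and signal to noise over triplicate slides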
E3 ubiquitin-protein ligase XIAP (Homo sapiens), sequence (P98170 whole entry, looked up): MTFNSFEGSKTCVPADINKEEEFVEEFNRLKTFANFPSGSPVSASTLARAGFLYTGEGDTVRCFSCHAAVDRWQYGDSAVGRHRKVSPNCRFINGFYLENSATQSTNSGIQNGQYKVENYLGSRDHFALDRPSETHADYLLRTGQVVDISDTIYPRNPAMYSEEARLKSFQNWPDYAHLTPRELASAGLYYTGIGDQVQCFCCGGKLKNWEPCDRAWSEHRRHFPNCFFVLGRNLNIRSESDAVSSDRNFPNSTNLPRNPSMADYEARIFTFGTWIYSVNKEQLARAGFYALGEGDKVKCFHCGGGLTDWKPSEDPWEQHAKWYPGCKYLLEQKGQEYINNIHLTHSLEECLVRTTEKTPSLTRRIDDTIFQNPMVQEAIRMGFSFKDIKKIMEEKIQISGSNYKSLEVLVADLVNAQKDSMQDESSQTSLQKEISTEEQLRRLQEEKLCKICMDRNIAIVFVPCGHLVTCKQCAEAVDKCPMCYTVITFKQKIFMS

Dihydroorotate dehydrogenase (quinone), mitochondrial (Plasmodium falciparum (isolate 3D7)), sequence (Q08210 whole entry, looked up): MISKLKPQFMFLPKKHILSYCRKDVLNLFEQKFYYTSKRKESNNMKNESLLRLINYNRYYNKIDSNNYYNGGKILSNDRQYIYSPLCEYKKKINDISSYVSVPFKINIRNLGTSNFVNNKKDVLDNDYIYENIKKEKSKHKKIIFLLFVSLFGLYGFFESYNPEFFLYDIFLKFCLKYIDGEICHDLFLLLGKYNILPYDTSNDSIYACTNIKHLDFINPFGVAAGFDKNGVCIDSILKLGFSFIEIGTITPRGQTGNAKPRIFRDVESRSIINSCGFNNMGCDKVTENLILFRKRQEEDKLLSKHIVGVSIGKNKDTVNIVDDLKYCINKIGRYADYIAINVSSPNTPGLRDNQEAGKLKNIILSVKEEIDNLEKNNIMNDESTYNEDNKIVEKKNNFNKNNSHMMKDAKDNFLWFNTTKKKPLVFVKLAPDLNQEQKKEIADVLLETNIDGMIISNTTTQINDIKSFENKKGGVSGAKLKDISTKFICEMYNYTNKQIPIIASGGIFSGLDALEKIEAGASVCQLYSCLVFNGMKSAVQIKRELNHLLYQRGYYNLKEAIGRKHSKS

Compound	z-score [1]	z-score [2]	z-score [3]	z-score [4]	z-score [5]	z-score [6]	z-score [7]	z-score [8]	z-score [9]	z-score [10]	z-score [11]	z-score [12]	z-score [13]	composite z-score [14]	z-score [15]	z-score [16]	z-score [17]	z-score [18]	z-score [19]	composite z-score [20]
COC(=O)C1(C)C=C2C(=C(C)C(=O)C2C)CN1 (stereo not given)	-1.32	-0.254	-1.21	0.224	-2.24	-1.57	-0.482 (inactive)	0.262	-0.221	-1.62 (inactive)	-1.13	2.09 (inactive)	-2.31 (inactive)	-0.809 (inactive)	1.53 (inactive)	1.17 (inactive)	-0.608 (inactive)	-1.64 (inactive)	-1.24	0.226
C=C(CC1(CNP(=O)(c2ccccc2)c2ccccc2)CC1)c1ccccc1	-1.21	-0.457	-1.36	-0.159	-0.614	-1.41	-0.531 (inactive)	0.29	-0.987	0.344 (inactive)	-0.101	0.736 (inactive)	-0.342 (inactive)	0.271 (inactive)	0.0944 (inactive)	0.389 (inactive)	-0.174 (inactive)	0.249 (inactive)	-0.34	-0.177
CCOC(=O)[C@H]1CC=C2C(=O)Oc3ccc(Br)cc3[C@@H]21	-2.46	-0.556	-2.35	-2.9	-3.93	1.36	0.599 (inactive)	0.407	0.132	0.234 (inactive)	0.328	-17 (active)	-0.595 (inactive)	-0.89 (inactive)	0.477 (inactive)	-14 (active)	-0.936 (inactive)	-0.568 (inactive)	-0.0544	0.355
CCCc1cc2c(n1CCO)C(C)C1CN(C(=O)c3ccccc3)C(C)(C(=O)OC)C21 (stereo not given)	-0.981	0.348	0.436	-1.38	-0.875	0.156	-0.962 (inactive)	0.719	-0.379	-1.04 (inactive)	-1.6	0.262 (inactive)	-1.68 (inactive)	-0.349 (inactive)	-0.0703 (inactive)	0.168 (inactive)	-0.681 (inactive)	-0.127 (inactive)	-1.85	0.612
CCOC(=O)[C@H]1CC=C2C(=O)Oc3ccccc3[C@@H]21	-0.961	-0.214	-1.13	-1.35	-0.132	-0.417	0.846 (inactive)	0.979	-1.08	0.991 (inactive)	0.867	-10.4 (active)	-0.848 (inactive)	0.188 (inactive)	0.381 (inactive)	-1.43 (inactive)	-0.475 (inactive)	-1.11 (inactive)	-0.575	-0.0727
COC(=O)[C@@]1(Cc2ccccc2)[C@H]2c3cc(C(=O)N(C)C)[nH]c3C[C@H]2CN1C(=O)c1ccccc1	-1.08	-0.0276	-0.78	0.047	-0.458	-0.592	-0.562 (inactive)	0.816	-0.807	0.121 (inactive)	-0.154	0.887 (inactive)	-0.693 (inactive)	-0.434 (inactive)	0.0944 (inactive)	0.439 (inactive)	-0.513 (inactive)	0.0889 (inactive)	-0.57	0.215
C[C@H]1O[C@H]2C3=C(C(=O)[C@@H]4O[C@@H]4[C@@H]3O)[C@@H]1[C@@H]1[C@@H](C)OC=C3[C@@H](O)[C@H]4O[C@H]4C(=O)[C@]312	0.767	0.439	0.0608	-1.54	-0.168	-0.407	0.407 (inactive)	0.692	-0.996	-0.831 (inactive)	-0.85	-0.92 (inactive)	-1.92 (inactive)	-1.59 (inactive)	0.629 (inactive)	-0.839 (inactive)	0.215 (inactive)	-0.115 (inactive)	-0.416	-0.136
COc1cc2c(cc1O)C=[N+](C)CC2	1.82	0.775	0.496	-0.0896	0.245	0.424	0.964 (inactive)	-0.0385	-0.635	-1.52 (inactive)	-0.365	0.248 (inactive)	-0.765 (inactive)	-1.7 (inactive)	0.158 (inactive)	-0.756 (inactive)	0.313 (inactive)	1.42 (inactive)	-0.383	0.0613
